# Screening results from PubChem BioAssay.
# BAZ2B inh: blocks human BAZ2B. actives 4.4% (n = 360,000). AlphaScreen BAZ2B-H3K14Ac peptide displacement. AID 504333. Potency, µM (highest dose often 114 µM), for the others: at the highest dose activity change, negative = inhibition, most hits filed as inhibitors; note: potency is the fitted concentration of half-maximal effect; % is set by controls: 0 for no effect and ±100 for the full control effect; nearly all actives have a fitted effect of over 60% in size
#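 AlphaScreen displacement of biotin-H3(5-23)K14Ac peptide (50 nM final) from BAZ2B (50 nM final) in PBS pH 7.4, 0.01% Tween-20; complex preformed 30 min RT, then compounds (top 110 uM) 30 min RT, beads 20 min dark.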
# HP1b binding inh: HP1-beta chromodomain-methylated histone interaction inhibition; P83916; AlphaScreen HP1-beta / biotin-H3K9me3 peptide binding; Potency, µM (doses to about 114 µM), inactives show at the top dose activity change, negative = inhibition, actives largely listed as inhibitors; actives 0.56% (n = 390,000); AID 540317; note: potency is the fitted concentration of half-maximal effect; nearly all actives have a fitted effect of over 70% in size
#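 HP1-beta protein (50 nM final) preincubated 30 min at room temperature with biotinylated H3(1-18)K9me3 peptide (50 nM) in PBS pH 7.4, 0.01% Tween-20, then compound added for 30 min. AlphaScreen streptavidin donor/nickel chelate acceptor beads (10 ug/mL final), 30 min dark, luminescence read.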
# JMJD2A Tudor: inhibitors of human JMJD2A Tudor domain. O75164. Potency, µM (series often up to 114 µM), without a hit: top-dose activity change, negative = inhibition, usual class: inhibitors. actives 4.4% (n = 390,000). AlphaScreen JMJD2A-Tudor / H3K4me3 peptide binding; note: potency is the fitted concentration of half-maximal effect; % is set by controls: 0 for no effect and ±100 for the full control effect; nearly all actives have a fitted effect of over 50% in size
# PLK1 PBD block: blocks phosphopeptide binding to human PLK1 polo-box domain | Plk1 PBD binding of FITC phosphopeptide, fluorescence polarization | P53350 | Potency, µM, for the others: max response, negative = inhibition, hits mostly inhibitors | AID 720504 | actives 2.8% (n = 360,000); note: potency is the fitted concentration of half-maximal effect; series mostly up to about 57 µM; % is set by controls: 0 for no effect and ±100 for the full control effect; nearly all actives have a fitted effect of over 65% in size
# G9a inh: blocks human histone lysine methyltransferase G9a; AID 504332; Potency, µM (doses to about 102 µM), for inactives: top-dose activity, negative = inhibition, usual class: inhibitors; G9a H3K9 monomethylation, AlphaScreen, 2 h; actives 8.8% (n = 350,000); Q96KQ7; note: potency is the fitted concentration of half-maximal effect; % is set by controls: 0 for no effect and ±100 for the full control effect; nearly all actives have a fitted effect of over 75% in size
# Target sequence (Q96KQ7 913-1193 limits assumed): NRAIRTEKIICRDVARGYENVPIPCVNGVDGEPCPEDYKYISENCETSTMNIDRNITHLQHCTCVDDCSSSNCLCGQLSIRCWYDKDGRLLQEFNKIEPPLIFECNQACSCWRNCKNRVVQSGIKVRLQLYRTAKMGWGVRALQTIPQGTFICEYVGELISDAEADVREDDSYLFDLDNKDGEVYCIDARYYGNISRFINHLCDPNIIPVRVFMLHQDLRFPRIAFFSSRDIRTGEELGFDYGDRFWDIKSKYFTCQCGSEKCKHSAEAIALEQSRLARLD
#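 Step 1: enzyme (final 20 nM) with compound, 15 min RT. Step 2: substrate peptide 500 nM and SAM 20 uM, 2 h RT. Step 3: anti-H3K9me1 antibody and AlphaScreen beads, 10 min, then plate read.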
# PI5P4K alpha inh: PI5P4K alpha (human) kinase inhibition; PI5P4Kalpha enzyme, ADP-Glo luminescence, 60 min; hits give low values; max response, %; P48426; actives 1.2% (n = 330,000); active = max response of -50% or lower; inconclusive = between -30% and -50%; inactive = -30% or higher; note: value at the top dose of about 77 µM; % is set by controls: 0 for no effect and ±100 for the full control effect
# Target sequence (P48426 whole entry, looked up): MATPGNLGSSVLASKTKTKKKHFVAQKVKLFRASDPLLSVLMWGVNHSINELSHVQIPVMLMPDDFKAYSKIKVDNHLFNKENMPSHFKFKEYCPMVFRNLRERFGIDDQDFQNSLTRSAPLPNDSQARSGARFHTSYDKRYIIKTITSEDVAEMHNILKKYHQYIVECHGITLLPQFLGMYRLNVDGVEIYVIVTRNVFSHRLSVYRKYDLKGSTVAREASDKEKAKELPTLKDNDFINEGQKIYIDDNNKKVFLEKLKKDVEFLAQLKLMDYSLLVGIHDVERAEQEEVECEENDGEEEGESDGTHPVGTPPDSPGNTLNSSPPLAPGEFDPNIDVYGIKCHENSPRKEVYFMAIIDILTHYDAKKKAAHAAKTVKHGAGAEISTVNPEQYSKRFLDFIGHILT
#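 Compounds were pin-transferred onto PI5P4Kalpha and substrate in HEPES pH 7.4 buffer with EGTA, CHAPS and 5% DMSO. ATP (5 microM final) started the reaction, which ran 60 minutes at room temperature before ADP-Glo detection.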
# The depositor's hits bear a star; u = inconclusive; x = no result given; [ ] = remark or other dose. Sampled rows, rich in hits. Any-hit rate of the full collection: about 12%. Unless noted, calls come from the whole dose curve; as a rule, active = well fitted curve in the direction sought with a large enough effect; inconclusive = small, poorly fitted or top-dose-only effect, or another doubt; inactive = no such curve, though single readings can be large; an effect the other way counts as inactive or inconclusive.
SMILES,BAZ2B inh,HP1b binding inh,JMJD2A Tudor,PLK1 PBD block,G9a inh,PI5P4K alpha inh
CC(C)n1cnc2cc(NCc3nc4ccccc4n3C)ccc21,u,10%,u,0%,45µM*,-5
O=C(CCCc1nc2ccccc2s1)NNC(=O)CCN1CCN(Cc2ccccc2)CC1,-22%,12%,-10%,-20%,35µM*,-4
COc1ccccc1NC(=O)Cn1c(=O)n(-c2cccc(C)c2)c(=O)c2c1c1cc(C)ccc1n2C,7%,29%,-17%,x,5%[59 µM],x
Nc1cccc(-c2csc(-n3ncc(C(=O)O)c3C(F)(F)F)n2)c1,-14%,30%,-16%,-6%,u,-15
CC1(C(=O)c2ccccc2)C2c3c(ccc4ccccc34)OC(=O)C21C(=O)N1CCOCC1 (stereo not drawn),u,-11%,-27%,3%,79µM*,-2
CCOc1ccc(C(=O)CCN2CCCCC2)cc1,39%,53%,5%,u,8.9µM*,1
Cc1ccc(NC(=O)CN2C(=O)CCc3cc(S(=O)(=O)N4CCOCC4)ccc32)c(C)c1,-21%,26%,0%,x,7%[12.7 µM],x
Cc1ccccc1OCC(=O)Nc1nnc(-c2ccncc2)s1,-21%,32%,-12%,-28%,u,-17
COc1ccc(C/C(C)=N/NC(=S)Nc2ccccc2)cc1,-10%,27%,-34%,u,u,-17
COCCn1nnnc1CN(Cc1cc2cc(OC)c(OC)cc2[nH]c1=O)C1CCCC1,33%,25%,1%,-3%,18%[59 µM],3
Brc1ccc(NC(c2ccccc2)c2ccncc2)cc1 (stereo not drawn),71µM*,17%,56µM*,u,u,-4
CC(=O)N1CCN(CC(C)(C)NS(=O)(=O)c2ccccc2)CC1,x,25%,-4%,-9%,x,1
O=C(CSc1n[nH]c(-c2ccccn2)n1)Nc1cccc(Cl)c1,5µM*,47%,6.3µM*,-8%,u,-6
CC1(C(=O)NC2CCCCC2)Cc2ccccc2C(=O)N1Cc1ccc(Cl)cc1 (stereo not drawn),4%,39%,1%,x,7%[59 µM],x
COC(=O)c1sccc1NS(=O)(=O)c1ccccc1,-2%,63%,18%,0%,77%,0
CCOc1ccc(OCCCC(=O)N2CCN(S(=O)(=O)c3ccc(Cl)cc3)CC2)cc1,45µM*,u,18µM*,0%,2.8µM*,-7
CC(=O)NC1C(=O)N(Cc2ccccc2)c2ccc(Br)cc21 (stereo not drawn),-27%,-19%,-15%[11.4 µM],27µM*,40µM*,-22
CCOC(=O)c1sc(NC(=O)/C=C/c2ccc(F)cc2)nc1C,-3%,u,-29%,21µM*,x,-13
Cc1ccc(-c2nc3ccccn3c2Nc2ccc3c(c2)OCO3)cc1,18µM*,u,25µM*,x,10µM*,x
CC(=O)c1cc2c(O)c(O)ccc2o1,-30%,15%,u,-5%,4µM*,x
CCOc1cc(N2CCOCC2)c(OCC)cc1NC(=O)c1cccc(S(=O)(=O)N2CCOCC2)c1,x,-25%,u,-5%,x,-2
CC1(C)CC(=O)C2=C(C1)NC(SCC(=O)Nc1ccccc1)=C(C#N)C2c1ccco1 (stereo not drawn),-37%,2%,-35%,1%,-1%[12.7 µM],2
O=C(COc1ccc(/C=N/NS(=O)(=O)c2ccccc2)cc1)Nc1cccc(Cl)c1,1%,27%,-23%,1%,50µM*,-8
CCOc1ccc2nc(C)cc(Nc3ccccc3OCC)c2c1,19%,85%,-22%,x,5%[59 µM],x
CC(=O)N(Cc1cc(=O)[nH]c2ccccc12)c1ccccc1,u,22%,-18%,-8%,u,-13
SMILES,BAZ2B inh,HP1b binding inh,JMJD2A Tudor,PLK1 PBD block,G9a inh,PI5P4K alpha inh
COc1cnc(-c2ccccc2)nc1Oc1ccccc1C,47%,111%,103%,0%,-63%,18
NCCn1c(-c2ccccc2)cc(C(=O)O)c1-c1ccccc1F,u,24%,-29%,-26%,50µM*,0
COc1ccc(NC(=O)N2c3ccc(OC)cc3C(C)=CC2(C)C)cc1,45µM*,-22%,56µM*,-12%,50µM*,-1
COc1cccc(CC2(CO)CCCN(Cc3[nH]c4ccc(C)cc4c3C)C2)c1 (stereo not drawn),u,-19%,-22%[11.4 µM],-16%,45µM*,8
COc1ccc(C2=Nn3c(nnc3C(F)(F)F)SC2)cc1,1%,28%,-2%,u,15%,4
O=[N+]([O-])c1ccc(-c2csc(Nc3ccccc3)[n+]2Cc2ccccc2)cc1,40µM*,16µM*,18µM*,3%,u,5
CCn1c(-c2ccco2)n[nH]c1=S,3%,-22%,-2%[11.4 µM],-28%,3.5µM*,-4
O=C(NCc1ccc(Cl)cc1)C1CCCN(c2ncnc3onc(-c4ccc(F)cc4)c23)C1 (stereo not drawn),7%[57.1 µM],35%,-10%,x,-2%[59 µM],x
Cc1ccc2nc(NC(=O)CCCc3nc4ccccc4s3)sc2c1,-6%,38%,-30%,u,u,-12
COc1ccc(NC(=O)CN(C)C(=O)Cc2ccsc2)cc1,0%,32%,-2%,-9%,12%[12.7 µM],-2
Cc1ccc(-c2nc3ccccn3c2Nc2ccc3c(c2)OCCO3)o1,45µM*,u,50µM*,x,13µM*,x
COc1ccc(CCC(=O)NCC(c2ccco2)N2CCc3ccccc32)cc1 (stereo not drawn),u,u,u,-5%,u,2
COc1ccc(CCNC(=O)Nc2nc(C(N)C3CCCCC3)cs2)cc1OC (stereo not drawn),x,x,x,-10%,x,-1
Cn1c(=O)n(C)c2cc(NC(=O)c3ccccc3)ccc21,x,x,x,1%,x,-2
COCCNC(=O)C1(C)CCCN(Cc2ccc(Cl)nc2)C1 (stereo not drawn),x,x,x,-4%,x,2
COc1cc(NC(=O)CN2CCCN(Cc3cccc(F)c3)S2(=O)=O)cc(OC)c1,0%,52%,-16%,x,0%[59 µM],x
C#CCOCCOCCOCCNc1nc(N2CCN(C(=O)CCCCCCCCCCNC(=O)[C@H]([C@@H](C)CC)n3cc(CCCCCN)nn3)CC2)nc(N2CCN(C(=O)CCCCCCCCCCNC(=O)[C@H](CCCCN)n3cc(CCCC(=O)O)nn3)CC2)n1,u,11%,u,2%,3%[2.33 µM],u
Cc1ccc(-n2ncc(C(=O)NC3CCCCC3)c2C2CCN(C(=O)OC(C)(C)C)CC2)cc1,15%[57.1 µM],44%,-21%,x,-3%[59 µM],x
C=CCn1c(-c2cc(Cl)ccc2OC)n[nH]c1=S,1%,8%,7.9µM*,-15%,1.6µM*,-16
O=C(CCc1ccccc1)NNC(=O)CCc1ccccc1,-11%,39%,6%,2%,13%,0
O=C(NNC(=O)c1ccc(Br)s1)c1csc(N2CCOCC2)n1,u,48%,-4%,1%,u,1
COc1ccccc1CNC(=O)c1ccc(-c2nc(CN3CCc4ccccc43)c(C)o2)cc1,-36%,-3%[57 µM],u,x,u,x
CCOC(=O)c1c(NC(=O)Nc2ccccc2)sc(C)c1C,-6%,-17%,-20%,u,40µM*,0
COc1ccccc1NC(=O)O/N=C(\N)c1ccccc1,3%,-6%,-18%[11.4 µM],11µM*,u,-26
